# Test results published in PubChem BioAssay (EPA / NIEHS).
# Values joined by “and” are separate entries in the source; they are usually repeats but may differ in a detail not shown here. Identical values can stand only once. Records with an inconclusive call do not appear. Active and inactive are the calls of the source. The calls were made as follows: active = hit-call score of the fitted dose curve at least 0.9, where 1 is the maximum; inconclusive = response in the unintended direction; inactive = score below 0.9.
# What was measured:
# [1] = target: human Peripheral-type Benzodiazepine Receptor (PBR), TSPO (gene 706) (UniProt P30536); test: NVS_MP_hPBR: NovaScreen (NVS) Membrane Protein Assay for human Peripheral-type Benzodiazepine Receptor (PBR) (AID 2283331);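 also: hits reduce radioligand binding relative to DMSO baseline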
# How it was run: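 Radioligand displacement on human colonic cell membranes, 1 h incubation; bound radioactivity by filtration and scintillation counting. Primary screen in duplicate at 25 uM single concentration, actives followed up in concentration series; loss of binding versus DMSO.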
# [2] = target: rat Peripheral-type Benzodiazepine Receptor (PBR), Tspo (gene 24230) (UniProt P16257); test: NVS_MP_rPBR: NovaScreen (NVS) Membrane Protein Assay for rat Peripheral-type Benzodiazepine Receptor (PBR) (AID 2283335)
# How it was run: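 Rat kidney membranes; radioligand binding with displacement, filter-based scintillation counting, 1 h incubation. Primary screen in duplicate at 25 uM, actives followed in concentration series; loss of binding vs DMSO.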
# [3] = target: Estrogen receptor (Homo sapiens) (UniProt P03372); test: NVS_NR_hER: NovaScreen (NVS) Nuclear Receptor Binding Assay for human Estrogen Receptor (ER) (AID 2283348)
# How it was run: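 Radioligand competitive displacement binding to estrogen receptor from MCF7 extract, cell-free; 18 h after dosing, scintillation read-out. Primary screen in duplicate at 25 uM; actives followed up in concentration series; loss of signal vs DMSO.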
# [4] = target: Estrogen receptor (Homo sapiens) (UniProt P03372); test: OT_ER_ERaERa_1440: Odyssey Thera (OT) 24-hour HEK293T Protein-Complementation Assay for Estrogen Receptor-alpha/-alpha Homodimer (AID 2283349);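 also: hits raise fluorescence above DMSO for agonists and antagonists alike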
# How it was run: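 HEK293T cells stably expressing the human ER alpha ligand-binding domain (aa 310-547) as a homodimer PCA were dosed for 24 hours. Fluorescence intensity was read by laser scanning cytometry, and gain of signal was fitted relative to DMSO vehicle.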
# [5] = target: human Androgen Receptor (AR), AR (gene 367) (UniProt P10275); test: NVS_NR_hAR: NovaScreen (NVS) Nuclear Receptor Binding Assay for human Androgen Receptor (AR) (AID 2283332)
# How it was run: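 LnCAP cell-free extract; radioligand displacement read by scintillation counting after 20 h. Primary screen single concentration 25 uM in duplicate, actives then run as concentration series; loss-of-signal fitted relative to DMSO baseline.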
# [6] = target: chimpanzee Androgen Receptor (AR), AR (gene 747460) (UniProt O97775); test: NVS_NR_cAR: NovaScreen (NVS) Nuclear Receptor Binding Assay for chimpanzee Androgen Receptor (AR) (AID 2283346);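 also: radioligand displacement from AR measured by scintillation counting in a cell-free assay; a loss of bound radioligand signal versus DMSO counts as binding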
# How it was run: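 Radioligand binding to chimpanzee AR expressed in Sf9/Sf21 cells, cell-free, measured 72 h after dosing by lysate-based scintillation counting. Loss of signal vs DMSO; initial duplicate screen at 25 uM, actives retested in concentration series.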
# [7] = target: bovine Estrogen Receptor (ER), ESR1 (gene 407238) (UniProt P49884); test: NVS_NR_bER: NovaScreen (NVS) Nuclear Receptor Binding Assay for bovine Estrogen Receptor (ER) (AID 2283345);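 also: actives lower the bound radioligand count which means they displace the ER ligand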
# How it was run: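 Cell-free radioligand binding with receptor from bovine uterine membranes, read by scintillation counting 18 h after dosing. Loss of specific binding was scored against DMSO; primary screen at 25 uM in duplicate, actives then run as concentration series.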
# [8] = target: human Constitutive Androstane Receptor (CAR), NR1I3 (gene 9970) (UniProt Q14994); test: NVS_NR_hCAR_Antagonist: NovaScreen (NVS) Nuclear Receptor Binding Assay for human Constitutive Androstane Receptor Antagonism (CAR) (AID 2283344)
# Procedure: NVS_NR_hCAR_Antagonist is a biochemical, single-readout assay that uses extracted gene-proteins in a cell-free assay. Measurements were taken 1 hour after chemical dosing in a 384-well plate.NVS_NR_hCAR_Antagonist is one of one assay component(s) measured or calculated from the NVS_NR_hCAR_Antagonist assay. It is designed to make measurements of fluorescent resonance energy transfer, a form of binding reporter, as detected with fluorescent resonance energy transfer signals by Time-Resolved Fluorescence Resonance Energy Transfer (TR-FRET) technology.Data from the assay component NVS_NR_hCAR_Antagonist was analyzed into 1 assay endpoint. This assay endpoint, NVS_NR_hCAR_Antagonist, was analyzed in the positive analysis fitting direction relative to DMSO as the negative control and baseline of activity. Using a type of binding reporter, loss-of-signal activity can be used to understand changes in the binding as they relate to the gene NR1I3. Furthermore, this assay endpoint can be referred to as a primary readout, because the performed assay has only produced 1 assay endpoint. To generalize the intended target to other relatable targets, this assay endpoint is annotated to the nuclear receptor intended target family, where the subfamily is non-steroidal.
# Binding assays used specific radioligands (tritiated, iodinated) with non-radioactive competitive displacement ligands in agonist or antagonist protocols (as indicated) and various reference compounds and inhibitors to titrate specific binding to receptors and transporters. Most enzyme assays (CYPs, kinases, phosphatases, proteases, HDACs) used recombinant protein and specific substrates (fluorescence mostly, some colorimetric and radioactive) and inhibitors, followed by a biochemical separation of substrate and product. All assays for the biochemical HTS were initially run in duplicate at a single concentration (10 uM for CYP450 assays and 25 uM for all others). […] Each assay was run with positive and negative controls, and concurrent controls on every plate. […]
# [9] = system: NCBI gene 100848466; test: NVS_NR_bPR: NovaScreen (NVS) Nuclear Receptor Binding Assay for bovine Progextron Receptor (PR) (AID 2283343);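 also: actives lower bound radioligand signal below DMSO meaning displacement of the label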
# How it was run: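 Bovine uterine membrane preparation; radioligand displacement read by scintillation counting 18 h after dosing. Primary screen single concentration, 25 uM, in duplicate; actives followed up in concentration series. Signal loss versus DMSO baseline.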
# [10] = NVS_IC_rCaBTZCHL: NovaScreen (NVS) Ion Channel Assay for Calcium Channel, Type L, Benzothiazepine Site (CaBTZCHL) (AID 2283337)
# How it was run: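 Radioligand displacement at the benzothiazepine site using rat cortical membranes; bound label measured by filtration and scintillation counting 1.5 h after dosing. Single-point 25 uM in duplicate, then concentration series; DMSO baseline.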
# Chain of chimpanzee Androgen Receptor (AR), AR (gene 747460) (O97775 whole entry, looked up): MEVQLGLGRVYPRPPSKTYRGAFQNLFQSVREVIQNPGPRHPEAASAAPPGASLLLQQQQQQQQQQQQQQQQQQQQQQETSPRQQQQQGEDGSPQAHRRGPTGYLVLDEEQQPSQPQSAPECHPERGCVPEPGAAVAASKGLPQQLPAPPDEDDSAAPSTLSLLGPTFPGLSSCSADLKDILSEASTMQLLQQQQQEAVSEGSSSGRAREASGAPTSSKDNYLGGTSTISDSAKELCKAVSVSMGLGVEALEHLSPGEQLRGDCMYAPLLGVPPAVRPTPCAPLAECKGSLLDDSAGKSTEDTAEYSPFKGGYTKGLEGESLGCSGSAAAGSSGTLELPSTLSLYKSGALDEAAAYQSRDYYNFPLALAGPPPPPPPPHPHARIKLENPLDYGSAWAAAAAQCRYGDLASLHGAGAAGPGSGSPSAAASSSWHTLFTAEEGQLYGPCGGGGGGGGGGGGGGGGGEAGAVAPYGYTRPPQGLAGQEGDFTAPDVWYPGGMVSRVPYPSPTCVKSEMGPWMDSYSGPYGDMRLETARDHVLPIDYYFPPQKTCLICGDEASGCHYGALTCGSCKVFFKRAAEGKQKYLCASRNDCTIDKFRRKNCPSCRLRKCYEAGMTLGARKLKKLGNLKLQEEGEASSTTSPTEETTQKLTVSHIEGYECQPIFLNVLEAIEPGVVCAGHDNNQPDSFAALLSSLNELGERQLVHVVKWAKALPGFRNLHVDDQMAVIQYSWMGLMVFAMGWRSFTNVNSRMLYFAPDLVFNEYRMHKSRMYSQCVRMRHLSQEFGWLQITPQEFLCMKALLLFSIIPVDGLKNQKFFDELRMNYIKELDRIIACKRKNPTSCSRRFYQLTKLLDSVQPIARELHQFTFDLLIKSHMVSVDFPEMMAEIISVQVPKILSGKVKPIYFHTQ
# Chain of human Constitutive Androstane Receptor (CAR), NR1I3 (gene 9970) (Q14994 whole entry, looked up): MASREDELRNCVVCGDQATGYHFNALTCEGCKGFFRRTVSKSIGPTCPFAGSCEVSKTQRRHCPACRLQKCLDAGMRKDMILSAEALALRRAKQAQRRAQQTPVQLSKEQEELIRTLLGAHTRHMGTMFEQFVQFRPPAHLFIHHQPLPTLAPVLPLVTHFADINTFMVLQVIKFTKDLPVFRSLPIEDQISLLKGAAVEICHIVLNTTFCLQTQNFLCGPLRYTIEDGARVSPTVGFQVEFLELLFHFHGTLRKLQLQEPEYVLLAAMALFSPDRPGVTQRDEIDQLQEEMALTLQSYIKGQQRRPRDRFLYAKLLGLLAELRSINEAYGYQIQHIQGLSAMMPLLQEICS
# Chain of rat Peripheral-type Benzodiazepine Receptor (PBR), Tspo (gene 24230) (P16257 whole entry, looked up): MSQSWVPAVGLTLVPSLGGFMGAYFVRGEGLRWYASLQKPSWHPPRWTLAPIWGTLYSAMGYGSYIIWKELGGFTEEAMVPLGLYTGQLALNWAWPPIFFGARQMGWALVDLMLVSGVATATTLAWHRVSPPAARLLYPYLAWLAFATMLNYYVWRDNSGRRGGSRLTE
# Chain of bovine Estrogen Receptor (ER), ESR1 (gene 407238) (P49884 whole entry, looked up): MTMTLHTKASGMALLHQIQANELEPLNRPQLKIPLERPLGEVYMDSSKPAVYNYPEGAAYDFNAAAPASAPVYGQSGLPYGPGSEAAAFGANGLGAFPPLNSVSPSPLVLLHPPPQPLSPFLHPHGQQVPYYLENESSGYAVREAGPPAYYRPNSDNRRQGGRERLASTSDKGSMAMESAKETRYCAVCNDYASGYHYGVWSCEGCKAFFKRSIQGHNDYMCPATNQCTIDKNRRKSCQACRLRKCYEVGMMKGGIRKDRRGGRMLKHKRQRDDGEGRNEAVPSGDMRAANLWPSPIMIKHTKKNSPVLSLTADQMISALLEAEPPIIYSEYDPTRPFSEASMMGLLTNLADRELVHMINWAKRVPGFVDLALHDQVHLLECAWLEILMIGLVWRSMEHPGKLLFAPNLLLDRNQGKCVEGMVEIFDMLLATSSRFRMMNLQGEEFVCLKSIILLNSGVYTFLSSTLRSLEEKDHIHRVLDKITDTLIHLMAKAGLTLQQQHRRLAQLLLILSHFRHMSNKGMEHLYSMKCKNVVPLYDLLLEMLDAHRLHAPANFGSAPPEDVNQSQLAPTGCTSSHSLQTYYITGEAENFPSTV
# Chain of human Peripheral-type Benzodiazepine Receptor (PBR), TSPO (gene 706) (P30536 whole entry, looked up): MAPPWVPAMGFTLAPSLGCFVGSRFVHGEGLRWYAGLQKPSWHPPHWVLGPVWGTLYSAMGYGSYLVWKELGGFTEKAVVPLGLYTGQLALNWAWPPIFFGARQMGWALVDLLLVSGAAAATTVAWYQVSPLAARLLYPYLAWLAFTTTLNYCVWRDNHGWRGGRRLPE
# Chain of Estrogen receptor (Homo sapiens) (P03372 whole entry, looked up, the tested form may be a part): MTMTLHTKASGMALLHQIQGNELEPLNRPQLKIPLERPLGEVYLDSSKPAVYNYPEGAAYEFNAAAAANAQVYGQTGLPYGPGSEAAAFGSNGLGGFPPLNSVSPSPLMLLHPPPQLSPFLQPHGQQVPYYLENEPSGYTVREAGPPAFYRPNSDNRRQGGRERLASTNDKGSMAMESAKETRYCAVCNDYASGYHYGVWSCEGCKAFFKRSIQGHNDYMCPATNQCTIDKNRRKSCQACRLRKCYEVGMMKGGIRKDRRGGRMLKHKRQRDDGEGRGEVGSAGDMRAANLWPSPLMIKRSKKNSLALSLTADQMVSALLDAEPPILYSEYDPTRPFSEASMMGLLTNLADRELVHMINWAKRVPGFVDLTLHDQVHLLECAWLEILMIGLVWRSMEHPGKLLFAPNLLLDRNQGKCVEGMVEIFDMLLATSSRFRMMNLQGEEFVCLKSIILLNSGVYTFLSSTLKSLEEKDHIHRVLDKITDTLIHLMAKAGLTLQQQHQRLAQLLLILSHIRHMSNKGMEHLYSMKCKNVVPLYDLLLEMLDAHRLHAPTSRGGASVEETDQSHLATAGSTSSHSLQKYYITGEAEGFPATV
# Chain of human Androgen Receptor (AR), AR (gene 367) (P10275 whole entry, looked up): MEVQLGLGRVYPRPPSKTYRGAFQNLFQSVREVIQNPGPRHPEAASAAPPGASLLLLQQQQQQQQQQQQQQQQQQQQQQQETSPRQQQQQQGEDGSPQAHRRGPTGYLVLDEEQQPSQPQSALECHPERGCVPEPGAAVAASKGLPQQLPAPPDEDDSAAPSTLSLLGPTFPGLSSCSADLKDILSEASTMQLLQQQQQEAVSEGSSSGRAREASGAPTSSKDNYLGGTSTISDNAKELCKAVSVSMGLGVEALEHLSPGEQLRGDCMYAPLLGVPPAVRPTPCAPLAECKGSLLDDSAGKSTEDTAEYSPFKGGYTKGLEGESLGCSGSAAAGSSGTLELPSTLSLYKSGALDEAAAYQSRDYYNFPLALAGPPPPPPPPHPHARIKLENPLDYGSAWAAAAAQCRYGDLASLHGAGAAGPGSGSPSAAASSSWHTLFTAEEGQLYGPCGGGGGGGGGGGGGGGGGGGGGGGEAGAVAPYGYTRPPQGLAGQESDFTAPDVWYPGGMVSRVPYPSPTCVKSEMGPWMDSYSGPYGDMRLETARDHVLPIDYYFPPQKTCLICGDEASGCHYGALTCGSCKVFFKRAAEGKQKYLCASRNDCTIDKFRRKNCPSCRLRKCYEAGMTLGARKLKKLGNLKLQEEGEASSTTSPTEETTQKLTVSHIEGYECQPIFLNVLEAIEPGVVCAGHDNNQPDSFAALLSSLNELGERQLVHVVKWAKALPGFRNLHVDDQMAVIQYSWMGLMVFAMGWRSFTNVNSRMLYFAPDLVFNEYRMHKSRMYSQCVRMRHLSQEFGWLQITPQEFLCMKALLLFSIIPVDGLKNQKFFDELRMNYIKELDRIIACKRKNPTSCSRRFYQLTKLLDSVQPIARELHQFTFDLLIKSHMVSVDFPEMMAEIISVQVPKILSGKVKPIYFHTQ
smiles,measurement,setting,value
CC(C)N(C(=O)CCl)c1ccccc1,AC50,[1],7.59 µM (active) and 7.28 µM (active)
same,AC50,[2],3.16 µM (active) and 407 nM (active)
same,outcome,[3],inactive
same,outcome,[4],inactive
Cc1cc(C(C)(C)c2ccc(O)c(C)c2)ccc1O,AC50,[5],2.93 µM (active)
same,outcome,[2],inactive
same,outcome,[6],inactive
same,outcome,[3],inactive
CCOP(=O)(OCC)OC(=CCl)c1ccc(Cl)cc1Cl,AC50,[1],2.12 µM (active)
same,AC50,[2],1.65 µM (active)
same,outcome,[7],inactive
Clc1cccc(Cl)c1,outcome,[1],inactive
same,outcome,[8],inactive
Cc1ccccc1OP(=O)(Oc1ccccc1C)Oc1ccccc1C,AC50,[1],0.8 µM (active)
same,AC50,[2],17.1 µM (active)
CCCCCCCCCCCCc1cccc(S(=O)(=O)O)c1,AC50,[2],12.4 µM (active)
same,AC50,[9],19.5 µM (active)
same,AC50,[8],17.9 µM (active)
Cc1cccc(OP(=O)(Oc2cccc(C)c2)Oc2cccc(C)c2)c1,AC50,[1],1.79 µM (active)
same,AC50,[2],1.26 µM (active)
CCOP(=S)(OCC)OP(=S)(OCC)OCC,AC50,[2],17.8 µM (active)
CCOC(=O)CCN(SN(C)C(=O)Oc1cccc2c1OC(C)(C)C2)C(C)C,AC50,[1],5.06 µM (active)
same,AC50,[2],4.91 µM (active)
COCC(=O)N(c1c(C)cccc1C)[C@H](C)C(=O)OC,outcome,[1],inactive
CCOC(=O)C(SP(=S)(OC)OC)c1ccccc1 (stereo not given),AC50,[1],13.4 µM (active)
same,AC50,[2],7.41 µM (active)
OC(Cc1ccccc1Cl)(Cn1[nH]cnc1=S)C1(Cl)CC1 (stereo not given),outcome,[5],inactive
same,outcome,[6],inactive
CC(C)(COCC1CO1)COCC1CO1 (stereo not given),outcome,[2],inactive
OCC(c1ccc(Cl)cc1)c1ccc(Cl)cc1,outcome,[7],inactive
C#CCOC(=O)/C=C(C)/C=C/CC(C)CCCC(C)C (stereo not given),outcome,[6],inactive
O=c1[nH]c2ccccc2n1C1CCN(CCCC(c2ccc(F)cc2)c2ccc(F)cc2)CC1,outcome,[7],inactive
same,outcome,[3],inactive
O=c1oc2ccccc2c(O)c1C(CC(O)c1ccc(-c2ccc(Br)cc2)cc1)c1ccccc1 (stereo not given),outcome,[7],inactive
same,outcome,[6],inactive
Cc1ccc2nc3sc(=O)sc3nc2c1,AC50,[6],0.363 µM (active)
OC(Cc1ccccc1Cl)(Cn1cncn1)C1(Cl)CC1 (stereo not given),outcome,[6],inactive
CC(C)O.CC(C)O.OCCN(CCO)CCO.OCCN(CCO)CCO.[Ti],AC50,[8],25 µM (active)
CC(C)[C@@H](Nc1ccc(C(F)(F)F)cc1Cl)C(=O)OC(C#N)c1cccc(Oc2ccccc2)c1 (stereo not given in full),outcome,[7],inactive
same,outcome,[3],inactive
CCC[CH2][Sn]([Cl])([Cl])[CH2]CCC,AC50,[6],19.6 µM (active)
same,outcome,[3],inactive
same,outcome,[4],inactive
Nc1ccc(N)cc1,AC50,[6],25 µM (active)
O=[N+]([O-])c1ccc(Cl)c([N+](=O)[O-])c1,outcome,[7],inactive
same,AC50,[6],11.9 µM (active)
same,outcome,[3],inactive
O=C(CCl)Nc1ccccc1,outcome,[7],inactive
same,outcome,[6],inactive
same,outcome,[4],inactive
CC(C)=CC1C(C(=O)OCc2cccc(Oc3ccccc3)c2)C1(C)C (stereo not given),outcome,[6],inactive
same,outcome,[4],inactive
Nc1nc(N)nc(Cl)n1,outcome,[10],inactive
O=S(=O)(C(Cl)(Cl)Cl)C(Cl)(Cl)Cl,outcome,[10],inactive
Oc1c(Br)cc(Br)cc1Br,outcome,[7],inactive
same,outcome,[4],inactive
Brc1ccc(Br)cc1,outcome,[10],inactive
Oc1cc(Cl)c(Cl)cc1Cl,outcome,[6],inactive
Cc1cc(SCc2sc(-c3ccc(C(F)(F)F)c(F)c3)nc2C)ccc1OCC(=O)O,outcome,[7],inactive
same,outcome,[3],inactive
CC(O)(CS(=O)(=O)c1ccc(F)cc1)C(=O)Nc1ccc(C#N)c(C(F)(F)F)c1 (stereo not given),outcome,[7],inactive
same,outcome,[4],inactive
O=S(=O)(Oc1ccc(Cl)cc1)c1ccc(Cl)cc1,outcome,[3],inactive
O=S(=O)(c1ccc(Cl)cc1)c1cc(Cl)c(Cl)cc1Cl,outcome,[7],inactive
[F][Sn]([c]1ccccc1)([c]1ccccc1)[c]1ccccc1,outcome,[7],inactive
CC(C)(C1CCC(O)CC1)C1CCC(O)CC1 (stereo not given),outcome,[7],inactive
C=CC(=O)[O][Sn]([CH2]CCC)([CH2]CCC)[CH2]CCC,outcome,[7],inactive
same,outcome,[3],inactive
OC(c1ccc(Cl)cc1)(c1ccc(Cl)cc1)c1cccnc1,outcome,[3],inactive
N#CS,outcome,[6],inactive
